# Data taken from ChEMBL document CHEMBL3988442, “University of Dundee, Small-Polar-MMV Screening Library” (2021).
# Hit rate of the full screen: of about 38,000 compounds, about 1,200 (3.2%) showed an effect of 50% or more. The median lay at about -58%. This excerpt belongs to a sample that is enriched for strong results.
# Test system: Plasmodium falciparum
# Assay: Calibr Malaria Delayed Death Assay SOP
# Type: functional, organism-based
# Parameters: scale not given: in the data most compounds retested in dose-response had high values
# Conditions: concentration 4.99e-06 (unit not given; other assays of the set use mol/L)
row,Structure (SMILES),Percent Effect [%]
1,COc1cc2c(cc1CN1C[C@@H](CN3CCOCC3)[C@@H](CO)C1)CCC2,19.43
2,Cc1cccc(-n2cc(CNc3ncnc4c3CCNCC4)cn2)c1,12.81
3,CN1CCC2(CC1)CCN(C(=O)c1onc3ccccc13)C2,-111.7
4,Cc1cccc(N2CCOCC3(C2)CN(c2cncnc2)C(=O)CO3)n1 (stereo not given),-72.37
5,CSc1nc2ncc3c(=O)n(CCN4CCCCC4)ccc3n2n1,-81.14
6,CCC[C@H]1CN(c2nc(CO)cs2)C[C@@H]1NC(=O)C1CCC1,1.552
7,Fc1cc(Cl)cnc1N1CCCC(c2nccn2CC2CC2)C1 (stereo not given),3.7
8,O=C(O)C(F)(F)F.c1cnc(N2CCC3(CN(CC4CCOC4)C3)C2)nc1 (stereo not given),-18.8
9,Cc1ccc(C2CN(CCS(C)(=O)=O)CCO2)c(C)c1 (stereo not given),-57.06
10,CC(C)(O)CCc1cccc(C(=O)NCc2cnn3cccnc23)c1,-126.6
11,Cc1ccc(O)c(CNc2cccc(CN3CCSCC3)c2)n1,-16.46
12,Cc1c(C(=O)NCCC(C)C)nnn1-c1cccc2c1CCN(C)C2,-15.36
13,Cc1cc(C(=O)N(C)CCCn2cccn2)nc(N)n1,-80.13
14,Cc1ccc(-c2cc(C(=O)NCCCc3csc(N)n3)[nH]n2)o1,18.73
15,O=C(NCCN1CCCCC1)c1cccc(Cl)c1Cl,47.98
16,Cc1n[nH]c(C)c1-c1cc(-c2cc[nH]c2)nc(N)c1C#N,-97.75
17,CCn1cc(CN2CCCN(C(=O)CCN3CCCC3=O)CC2)cn1,-110.7
18,CC(NCCN1CCC(N(C)C)CC1)c1ccc(F)cc1N(C)C (stereo not given),55.63
19,COc1ccccc1NCC(=O)NCc1scnc1C,-101.9
20,CCN(C)CC1CCN(C(=O)Nc2ccc(C)cc2)C1 (stereo not given),-13.91
21,Cc1nc(C)n(CC2CCCN(Cc3ncc(C(C)(C)C)o3)C2)n1 (stereo not given),-87.32
22,COc1ccc(-c2cc(C3CCN(C(C)=O)CC3)ccn2)cc1,-100.7
23,CN1CC2(CCN(CC3CC3)CC2)COc2ccccc2S1(=O)=O.O=C(O)C(F)(F)F,52.41
24,CCCc1nc(N2CCSCC2)c2c(n1)c(C)nn2CC,-63.17
25,COc1cccc(C(=O)N2CCCC(CNS(C)(=O)=O)C2)c1 (stereo not given),-46.69
26,Cc1cc(NC(=O)NCC2(O)CCCC2)ccn1,-130.9
27,COc1cccc(CNc2nnc(C(C)(C)C)o2)c1OC,-115.2

row,Structure (SMILES),Percent Effect [%]
1,COc1ccc(C[C@H]2CN(Cc3ccoc3)CC[C@@H]2OC)cc1.O=C(O)C(F)(F)F,63.43
2,CC(C)c1n[nH]c(C(=O)Nc2ccncc2)c1Br,-170.8
3,Cc1cccc(CN2CC3(CCN(Cc4ccco4)CC3)OCC2=O)n1.O=C(O)C(F)(F)F.O=C(O)C(F)(F)F,-46.8
4,CCCNC(=O)CCNC(=O)c1sc2ccc(F)cc2c1C,-59.54
5,OC(CN1CCN(CC2CCCCC2)CC1)c1ccccc1 (stereo not given),2.939
6,Cc1nccn1CCCN1CCC(c2nccn2CC2CCC2)CC1,-43.9
7,Cc1nn(C)c(C)c1CC(=O)N1CCCC1Cn1cccn1 (stereo not given),-102.7
8,Cc1ccc(CN2CC[C@H]3[C@H](CC(Cn4cccn4)N3C)C2)s1.O=C(O)C(F)(F)F.O=C(O)C(F)(F)F.O=C(O)C(F)(F)F (stereo not given in full),62.61
9,CN(C[C@H]1CN2CC[C@H]1C[C@@H]2CNC(=O)c1ccco1)c1ccccc1,70.91
10,CCCc1ccc(CN2CCC3(CC2)CNC(=O)C3)o1,20.41
11,CC(C)(C)OC(=O)N1CCCN(Cc2ccon2)c2ccccc21,84.05
12,Cc1cc(-n2cccn2)ccc1CN1C[C@@H](CN(C)C)[C@@H](CO)C1,52.18
13,NC(=O)CCC1CCCN(c2ccc3ccc(F)cc3n2)C1 (stereo not given),-163.3
14,Fc1ccc(CN2CCCC3(CCN(Cc4ncc[nH]4)C3)C2)cc1F (stereo not given),59.25
15,CC(C)C[C@H](N)C(=O)N1CCSc2ccccc2C1.Cl,47.22
16,CCN1CC2(CCC1=O)CCN(Cc1cccc(C#N)c1)CC2,-206
17,Cc1nc(C)n(CC2CCCN2Cc2nc(N)c3ccccc3n2)n1 (stereo not given),-104.3
18,Cc1cc2nc(-c3ccccc3)cc(NCC3CCCOC3)n2n1 (stereo not given),20.07
19,O=C(N1CCc2ccccc2CC1)C1(O)Cc2ccccc2C1,56.27
20,CCCN(CCC)c1ncc(S(=O)(=O)c2ccc(OC)cc2)c(N)n1,66.8
21,COc1cccc(CNC(=O)N2CCN(Cc3cc(C)on3)CC2)c1,-21.77
22,CCN1C[C@H]2C[C@H](C(=O)Nc3ccccc3)[C@@H](C1)O2.O=C(O)C(F)(F)F,-59.56
23,CN(C)CCN(Cc1ccc(C(F)(F)F)cc1)C(=O)c1cc[nH]n1,33.3
24,COc1c(C)cnc(CN2CCC(C(=O)N(C)C)CC2)c1C,-25.53
25,CN1Cc2cc(F)ccc2N(CC(O)C(F)(F)F)CCC1=O (stereo not given),13.79
26,CC(=O)c1c(C)nn(CC(=O)Nc2ccc(F)cc2)c1C,-45.58
27,CO[C@H]1CCN(Cc2c(C)noc2C)[C@@H]2CN(Cc3ccncc3)C[C@H]12.O=C(O)C(F)(F)F.O=C(O)C(F)(F)F.O=C(O)C(F)(F)F,-5.39

row,Structure (SMILES),Percent Effect [%]
1,CC(O)CCN(C)S(=O)(=O)Cc1ccc(Br)cc1 (stereo not given),-27.23
2,COCCN(Cc1cccs1)C(=O)C1CCCN(C(N)=O)C1 (stereo not given),-166.3
3,CO[C@H]1CN(C(=O)c2ccnnc2)[C@@H]2COC[C@H]12,-17.32
4,CCc1nc(CN2CCCN(C(=O)CCOC(C)C)CC2)cs1,-60.5
5,O=C(NCCC(O)c1ccccc1)c1ccco1 (stereo not given),-97.01
6,Nc1cc(N2CCCC(COc3ccc(F)cc3)C2)ncn1 (stereo not given),-4.598
7,CC(C)n1c2ccccc2c2c1cc(C(=O)NC1CC1)n2C(=O)N(C)C,-14.52
8,Cc1noc(C)c1C(=O)N1CCSc2ccc(Cl)cc21,-64.97
9,Cn1cnnc1CCC(=O)N1CCCC(OCc2cccnc2)C1 (stereo not given),-207.3
10,c1ccc(-c2cnc(CN3CCn4c(nnc4C4CC4)C3)o2)cc1,-11.2
11,CCc1nnnn1Cc1csc(N(C)C(C)=O)n1,-54.02
12,CN(C)CCN(Cc1ccc(Cl)cc1)C(=O)c1ccncc1,51.29
13,COc1ncnc2c1CCN(Cc1cccs1)CC2.O=C(O)C(F)(F)F,-104.3
14,Fc1cnc(N2CCCC3(CN(Cc4ccccc4)CCO3)C2)nc1.O=C(O)C(F)(F)F (stereo not given),-95.68
15,C[C@@H]1CN(C(=O)c2cc(Cn3ccc4ccccc43)[nH]n2)C[C@H](C)O1,-126.8
16,CCc1cccc2cc(CNCCCN3CCOCC3)c(=O)[nH]c12,-14.92
17,Cn1cc(CN2CCCC(CCc3ccc(F)cc3)C2)cn1 (stereo not given),73.58
18,CC1CN(C)CCN1C(=O)c1ccn(-c2ccc(F)cc2)n1 (stereo not given),-53.04
19,COCCN(Cc1cccs1)c1nc(CCN)nc2ccccc12,61.62
20,O=c1c(CN2CCSCC2)coc(O)c1CN1CCCC1,-11.49
21,COc1ccc(CN2CC(O)CN(C(=O)OCC(C)C)CC2=O)cc1 (stereo not given),-72.03
22,CN1CCOC(CNCC(=O)NCCC2=CCCCC2)C1 (stereo not given),-80.77
23,CCN(c1ccsc1C(=O)N1CCSCC1)S(=O)(=O)c1ccc(Cl)cc1,-33.89
24,CC(C)CN1CCC2(CC1)CC(NS(C)(=O)=O)c1ccccc1O2.O=C(O)C(F)(F)F (stereo not given),-52.98
25,CC(C)COCCNC1CCN(c2ccccn2)CC1,60.11
26,O=C(N1CCCC(n2cncn2)C1)C1(c2ccc(Cl)cc2)CCC1 (stereo not given),-26.48
27,O=C(O)C(F)(F)F.O=C(O)C(F)(F)F.O=C(O)CN1CCC(F)(F)C2(CCN(c3ccccn3)C2)C1 (stereo not given),-82.81

row,Structure (SMILES),Percent Effect [%]
1,O=C(CO)N1CCC(F)(F)C2(CCN(c3ccccc3)C2)C1.O=C(O)C(F)(F)F (stereo not given),-34.49
2,Cc1ccccc1C(Nc1ncnc2c1CCNC2)c1ccccc1 (stereo not given),22.99
3,COC(C)(CNS(=O)(=O)c1cn(C)cn1)c1ccccc1F (stereo not given),-43.86
4,CN(C)CCCNC(=O)c1nc(Cc2c(Cl)cccc2Cl)no1,-74.09
5,CCC(=O)N(CCN(C)C)Cc1ccc(F)c(F)c1,39.58
6,Clc1cc(CN2CCCC(Cn3cncn3)C2)c2ncccc2c1 (stereo not given),36.9
7,Cc1ccc2nc(CN3CCCCC3CCn3cccn3)cn2c1 (stereo not given),-67.34
8,CCOc1ccc(Cl)cc1CCNC(=O)Cn1nc(C)ccc1=O,-103.1
9,CN1CCCCCC1C(=O)N1CCCN(c2ccccc2)CC1 (stereo not given),60.61
10,CCn1c(CN(C)Cc2cnc(C)s2)nc2cc(F)ccc21,-16.92
11,Cn1nc(CN2CCCCC2)c2c1CN(C(=O)c1ccccc1)C2,-57.34
12,Cc1nnc2ccc(OCCNS(=O)(=O)c3cccs3)nn12,-74.14
13,CC(C(=O)NCc1cn2cc(Br)ccc2n1)S(C)(=O)=O (stereo not given),-87.47
14,CCS(=O)(=O)CCNC(=O)NC(C)c1cc(C)sc1C (stereo not given),-122.2
15,CCN1Cc2cc(F)ccc2N(C(=O)C2CCC2)CCC1=O,-44.87
16,CC(=O)N(Cc1noc(C2CC2)n1)C1CCN(Cc2ccccn2)C1 (stereo not given),-1.635
17,CN1CCCC(CNS(=O)(=O)N2CCc3ccccc3C2)C1 (stereo not given),77.6
18,CSCc1cccc(S(=O)(=O)NCCO)c1,-54.99
19,COCCN(C)C[C@@H]1CN(C(=O)c2cccc(C#N)c2)C[C@@H]1CO,-70.73
20,COc1cc(NC(=O)NCC2CCCO2)cc(OC)c1 (stereo not given),-111.7
21,CN(C)CCn1ccnc1C1CCCN(c2cc(N)ncn2)C1 (stereo not given),-56.5
22,CC[C@H]1CN2CC[C@H]1C[C@@H]2CNCc1cccc(C#N)c1,34.74
23,CCC1CCCCN1Cc1ncc(C(C)(C)C)o1 (stereo not given),70.27
24,c1ccc(C2CN(C3CC3)CC3(CCN(Cc4ncc[nH]4)CC3)C2)cc1 (stereo not given),35.37
